In PubChem BioAssay (NCATS):
Results filed as inconclusive are left out. Activity calls are given as the source filed them. Calls come from the whole dose curve; as a rule, active = well fitted cell-killing curve with a large enough effect; inconclusive = small, poorly fitted or top-dose-only effect, or effect the other way; inactive = no such curve, though single readings can be large or run the other way.

Assay: Viability qHTS for spleen associated tyrosine kinase inhibitor (SYKi) drug resistant MV4-11 cells (AID 1963824); note: nearly all actives have a fitted effect of over 35% in size
Conditions: SYKi-resistant MV4-11 viability, CellTiter-Glo, 72 h; series mostly up to 45 µM
Outline: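 CellTiter-Glo luminescence, read 10 min after reagent addition, reports viability after a 72 hr compound exposure. Cells are an MV4-11 line made resistant to SYK inhibition, seeded at 500 per well onto compound-containing plates.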
Potency is the fitted concentration of half-maximal effect.

| SMILES | Potency |
| --- | --- |
| COC[C@]12CN(C)C3C4[C@H](OC)[C@H]1C3(C(OC)C[C@H]2O)[C@H]1C[C@@]2(O)[C@H](OC(=O)c3ccccc3)[C@@H]1[C@]4(O)[C@@H](O)[C@@H]2OC (stereo partly specified) | inactive |
| CC(=O)OC[C@]12[C@H](OC(C)=O)C(=O)[C@@H]3[C@@H](O)[C@@]14O[C@@]3(C)COC(=O)c1cccnc1[C@@H](C)[C@H](C)C(=O)O[C@@H]([C@H](OC(C)=O)[C@@H]2OC(C)=O)[C@]4(C)O | 5.44 µM (active) |
| C=C1C(=O)O[C@@H]2[C@H]3C(=C)[C@@H](O)C[C@H]3C(=C)C[C@@H](O)[C@@H]12 | 3.66 µM (active) |
| COC1CC(O[C@H]2CC[C@]3(C=O)C4CC[C@]5(C)[C@@H](C6=CC(=O)OC6)CC[C@]5(O)[C@@H]4CC[C@@H]3C2)OC(C)C1O[C@@H]1O[C@H](CO)[C@@H](O[C@@H]2O[C@H](CO)[C@@H](O)[C@H](O)[C@H]2O)[C@H](O)[C@H]1O (stereo partly specified) | 0.123 µM (active) |
| CC1N=C(N)OC1c1ccccc1 (stereo unspecified) | inactive |
| CC/C=C/C=C/C1(C)OC(OC)=C(C(=O)C2C(C)C(=O)c3cc(OC)c(O)c(O)c3C2(C)O)C1=O (stereo unspecified) | 10 µM (active) |
| C[C@H]1C(=O)O[C@H]2[C@H](O)[C@]34C5OC(=O)[C@]3(O[C@@H]3OC(=O)[C@H](O)C34[C@H](C(C)(C)C)[C@H]5O)C12O (stereo partly specified) | inactive |
| O=C(O)P(=O)(O)O | inactive |
| CC(C)(C)[C@]1(O)C[C@@H]2OC(=O)C[C@@]23C(=O)O[C@@H]2OC(=O)[C@@H](O)[C@]213 | inactive |
| CO[C@@H]1[C@H](O)[C@@H](O[C@@H]2C[C@H]3CC[C@@H]4C(CC[C@]5(C)[C@@H](C6=CC(=O)OC6)CC[C@]45O)[C@@]3(C)[C@H](O)C2)O[C@H](C)[C@@H]1O[C@@H]1O[C@H](CO)[C@@H](O)[C@H](O)[C@H]1O (stereo partly specified) | 0.0544 µM (active) |
| O=C(NCCN1CCC2(CC1)C(=O)NCN2c1cccc(F)c1)c1ccc2ccccc2c1 | 5.8 µM (active) |
| CO[C@@H]1C[C@H](O[C@H]2CC[C@@]3(C)C(CCC4C3CC[C@]3(C)[C@@H](C5=CC(=O)OC5)[C@@H](OC(C)=O)CC43O)C2)O[C@H](C)[C@@H]1O[C@H]1O[C@H](CO[C@@H]2O[C@H](CO)[C@@H](O)[C@H](O)[C@H]2O)[C@@H](O)[C@H](O)[C@H]1O (stereo partly specified) | 0.155 µM (active) |
| C=C(CO)C(=O)O[C@H]1C/C(C)=C/CC/C(CO)=C/[C@H]2OC(=O)C(=C)[C@H]12 | inactive |
| C/C=C(\C)C(=O)OC1CC2C(C)(C)OC(=O)CC(OC(C)=O)C2(C)C2CC(OC(=O)C(C)C)C3(C)C(c4ccoc4)CC4OC43C12C (stereo unspecified) | inactive |
| NC(=O)c1ncn2c1CN=C(c1ccccc1Br)c1cc(F)ccc1-2 | inactive |
| COC(=O)C1(C)CCC(O)C2(C)c3c(O)cc(C(C)C)cc3C(O)C(OC(C)=O)C12 (stereo unspecified) | inactive |
| C[C@H]1O[C@@H](n2cnc3c(N)ncnc32)C[C@@H]1O | inactive |
| COC1C=CC23c4cc5c(cc4COC2(O)CN(C)C3C1)OCO5 (stereo unspecified) | inactive |
| CC[C@@H](C)[C@H]1C(=O)O[C@H](C(C)C)C(=O)N(C)[C@@H](C(C)C)C(=O)O[C@H](C(C)C)C(=O)N(C)[C@@H](C(C)C)C(=O)O[C@H](C(C)C)C(=O)N1C | 2.73 µM (active) |
| O=C1Nc2ccc3ncsc3c2/C1=C/c1cnc[nH]1 | 0.164 µM (active) |
| CC(=O)O[C@@H]1[C@@H](O)[C@H]2O[C@@H]3C=C(C)[C@@H](O)C[C@]3(CO)[C@]1(C)[C@]21CO1 | 0.321 µM (active) |
| CC1Oc2cc3c(-c4c(O)cc(O)c5c(O)c6c(cc45)OC(C)C(C)C6=O)c(O)cc(O)c3c(O)c2C(=O)C1C (stereo unspecified) | 4.61 µM (active) |
| CC(=O)O[C@@H]1CC2C(C)(C)C(=O)C=C[C@]2(C)C2CC[C@]3(C)C(=CC(=O)O[C@H]3c3ccoc3)[C@@]21C (stereo partly specified) | 13 µM (active) |
| O=C1C[C@@H]2OCC=C3CN4CC[C@]56c7ccccc7N1[C@H]5[C@H]2[C@H]3C[C@H]46 | inactive |
| CN1C(=O)[C@@H](Cc2c[nH]c3ccccc23)N=C(c2ccccc2F)c2ccccc21 | 20.6 µM (active) |
| C/C=C(\C)C(=O)O[C@H]1CC2C(=C1C)[C@H]1OC(=O)[C@](C)(O)[C@]1(O)[C@H](OC(=O)CCC)C[C@@]2(C)OC(C)=O (stereo partly specified) | 0.563 µM (active) |
